Bioassay records from PubChem.
PMP22 txn = PMP22 gene transcription modulation | S16 Pmp22-F2sN Schwann cells, FLuc/NLuc coincidence luminescence, 24 h | Potency, µM (series often up to 57.5 µM), without a hit: top-dose activity change, negative = inhibition, most hits filed as inhibitors | 43,000 compounds, 2% hits | AID 1508649; active means clear falling dose curves in both reporters; inconclusive means both reporters move, but less clearly or upward; inactive means either reporter flat; the % is the NLuc reporter signal
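qHTS, 1536-well. Cells seeded, compounds added by pin tool, 24 h 37C. Nano-Glo reagent 1 (lysis/FLuc), 10 min RT, read; Stop&Glo, 10 min RT, read NLuc.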
S16 F2sN tox = cytotoxicity in S16 Pmp22-F2sN Schwann cells; S16 Pmp22-F2sN Schwann cells (luciferase reporters placed in the Pmp22 gene) viability, CellTiter-Glo, 24 h; Potency, µM (doses to about 57.5 µM), without a hit: at the highest dose activity change, negative = cytotoxicity, actives largely listed as cytotoxic; 43,000 compounds, 0.48% hits; AID 1508642; further: nearly all actives have a fitted effect of over 65% in size
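Rat S16 Schwann reporter line, 24 h treatment with library compounds delivered at 23 nL per well. Cell viability by CellTiter-Glo luminescence.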
OvCa metastasis = inhibitors of ovarian cancer cell adhesion and invasion in omental model. SKOV3ip1-GFP adhesion/invasion on 3D omental model, fluorescence. Potency, µM (series often up to 45.8 µM), for the others: at the top dose activity change, negative = inhibition, usual class: inhibitors. 46,000 compounds, 0.1% hits. AID 1963576;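 further: plate controls were DMSO wells for no effect and tomatine positive control wells for full effect; nearly all actives have a fitted effect of over 65% in size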
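A 3D layer of primary human omental fibroblasts, mesothelial cells, fibronectin and collagen I, grown 48 hr, received SKOV3ip1-GFP cells in serum-free medium plus compounds at 0.36-46 umol/L. After 2 hr RT and 16 hr 37 C, fixed adherent GFP cells were counted; normalized to DMSO and tomatine.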
p53null 39C tox = p53 null cell cytotoxicity, nonpermissive temperature | H1299 p53-null (neo) cells, 39C, ATPlite viability, 24 h | AID 904 | Potency, µM (highest dose often 46.1 µM), for inactives: at the top dose activity, negative = cell killing, most hits filed as cytotoxic | 55,000 compounds, 0.97% hits;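 further: 0% = DMSO only and -100% = full killing by 100 µM tamoxifen; nearly all actives have a fitted effect of over 50% in size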
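Following overnight plating at 37C (600 cells/well), H1299-neo or H1299-p53A138V cells are dosed up to 46 uM. Incubation lasts 24 hr at 39C before ATP detection.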
mTORC1 inh = reduces mTORC1 signaling in Tsc2 and p53 null MEF cells. Potency, µM (series often up to 38.3 µM), inactives show at the top dose activity change, negative = inhibition, usual class: inhibitors. 44,000 compounds, 0.78% hits. Tsc2-/- p53-/- MEF, phospho-rpS6 immunofluorescence/PI, 24 h;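 further: plate controls were DMSO for no effect and rapamycin for full effect; nearly all actives have a fitted effect of over 50% in size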
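Read-out: phospho-S6 Alexa-488 intensity over PI intensity per well, scored as % active cells using thresholds from rapamycin (7.5 nM) and DMSO controls. Tsc2-/-, p53-/- MEFs exposed to compound for 24 h; PI cell count recorded as viability.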
p53null 32C kill = kills p53 null cells at the permissive temperature; H1299-neo p53 null cells, ATP luminescence, 24 h, 32C; Potency, µM (top dose mostly 46.1 µM), for inactives: at the highest dose activity change, negative = cytotoxicity, actives largely listed as cytotoxic; 55,000 compounds, 0.62% hits; AID 903;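 further: 0% = DMSO only and -100% = full killing by 100 µM tamoxifen; nearly all actives have a fitted effect of over 55% in size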
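Cytotoxicity: H1299-neo (no p53), 32C, 24 h treatment. Concentrations up to 46 uM. Readout cellular ATP, luminescence. Normalization to DMSO basal and tamoxifen 100 uM maximal kill.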
Starred values were filed as active, the others as inactive; i = inactive; u = inconclusive; x = no result given. An excerpt weighted towards active compounds, which were near 3.1% of everything screened. Unless noted, the call rests on the fitted dose curve; in most records, active means well fitted curve in the direction sought with a large enough effect; inconclusive means small, poorly fitted or top-dose-only effect, or another doubt; inactive means no such curve, though single readings can be large; an effect the other way counts as inactive or inconclusive. Unless noted, on the % scale 0 is the no-effect control and ±100 the full control effect; potency means the concentration at half of the fitted maximal effect.

SMILES	PMP22 txn	S16 F2sN tox	OvCa metastasis	p53null 39C tox	mTORC1 inh	p53null 32C kill
CCN(CC)CCN(C(=O)c1ccco1)c1nc2c(C)c(C)ccc2s1	u	-12.1%	-5.6%	-12.2%	-6.4%	-16.7%
CC(C)(C)n1ncc2c(=O)n(CC(=O)c3ccccc3)cnc21	x	x	x	12.6µM*	x	-15.8%
CC(=O)N1c2ccc(S(=O)(=O)NCC3CCC(C(=O)Nc4ccccc4C)CC3)cc2CC1C (centres undefined)	-27.0%	-8.4%	9.8%	-9.1%	-25.7%	-3.4%
COc1ccc2c(c1)CC(C(=O)Nc1ccc(OC)cc1OC)CO2 (centres undefined)	-15.4%	-2.6%	18.9%	3.9%	-18.6%	-3.1%
CCc1nnc(NC(=O)c2nc(SCc3ccccc3F)ncc2Cl)s1	-24.3%	5.7%	4.4%	-11.8%	2.0%	0.7%
COc1ccc(CNC(=O)Cn2c(=O)nc(-c3ccccc3F)c3cc(Cl)ccc32)cc1	u	5.2%	11.2µM*	11.7%	0.0%	-1.2%
CCc1ccc(C(=O)CC2(O)C(=O)N(CCc3ccccc3)c3ccc(Cl)cc32)cc1 (centres undefined)	u	20µM*	u	u	u	49.4%
CCOC(CN1C(=O)[C@](CC(=O)Nc2ccc(C)cc2)(NC(=O)Nc2ccc(C)cc2)c2ccccc21)OCC	x	x	-1.2%	x	x	x
Cc1ccc(C)c(N2CCN(CCCNC(=O)c3cnn(-c4cccc(Cl)c4)c3C3CCN(C(=O)OC(C)(C)C)CC3)CC2)c1	u	u	i	u	u	-22.4%
CCC[C@H](Nc1nc(-c2ccc(NC(=O)NCC)c(OC)c2)ncc1C)c1cccnc1	x	x	8.6%	x	x	x
CCOc1ccc(C(=O)Nc2ccc3c(c2)OCCO3)cc1Br	4.0%	8.6%	i	12.6µM*	1.0%	u
CCOc1ccc(-c2cn3nc(CC(C)C)sc3n2)cc1	-27.9%	-4.2%	i	u	2.0%	u
C[C@@]12C[C@@]3(O)O[C@@H](O1)[C@]1(COC(=O)c4ccccc4)[C@@H]3C[C@@]12O[C@@H]1O[C@H](CO)[C@@H](O)[C@H](O)[C@@H]1O	x	x	14.6%	x	x	x
O=C(Nc1noc2ccccc12)c1ccc(F)cc1	-22.7%	-1.4%	4.9%	u	2.6%	12.6µM*
CN(C)c1nc(Cc2ccc(NC(=O)c3ccc4ccccc4c3)cc2)nc(Cl)c1CC(=O)O	x	x	-21.1%	x	x	x
O=C(NC1CCCCC1)c1ccc(Cn2c(SCc3ccccc3F)nc3cccnc32)cc1	-35.5%	u	-9.9%	-27.8%	1.1%	-26.7%
CCOc1ccc(NC(=O)Cn2c(=O)n(-c3ccccc3)c(=O)c3ccc(C(=O)NCc4ccc5c(c4)OCO5)cc32)cc1	u	-18.5%	24.0%	15.8µM*	-10.6%	-10.5%
COc1ccc(N(Cc2ccccc2)C(=O)c2nc(S(C)(=O)=O)ncc2Cl)cc1	1.78µM*	4.47µM*	u	11.2µM*	2.07µM*	12.6µM*
COc1ccc2[nH]cc(CCNC(=O)Nc3ccccc3)c2c1	-48.0%	-1.7%	-20.8%	-1.2%	0.2%	4.4%
O=C(NCC1CCN(Cc2cccc(Cl)c2)CC1)Nc1ccc(F)c(Cl)c1	-33.1%	u	20µM*	u	18.5µM*	4.5%
CC(=O)C1=C(c2ccc(Cl)c(Cl)c2)N(C(C)=O)n2cnnc2S1	u	u	u	-22.5%	14.7µM*	12.1%
Cc1cn2cc(C(=O)N(C)CCO)cc(N[C@@H]3CCOc4cccc(C)c43)c2n1	x	x	3.0%	x	x	x
CN(C)c1ccc(Nc2nc3ccccc3n3nnnc23)cc1	13.5µM*	u	3.5%	u	-0.9%	-20.4%
CN[C@@H](C)C(=O)N[C@H]1CN(C(=O)CC(C)C)CC[C@H]2CC[C@@H](C(=O)NC(c3ccccc3)c3ccccc3)N2C1=O	x	x	-5.2%	x	x	x
Cc1ccc(-c2cc(C(=O)NCc3cnn(C)c3C)c3ccccc3n2)cc1C	-39.3%	1.0%	-5.7%	0.794µM*	-6.7%	u
COCCCn1c(=N)c(C(=O)NCC2CCCO2)cc2c(=O)n3cccc(C)c3nc21 (centres undefined)	x	x	x	x	x	6.2%
